A selection: hits, their analogues and other compounds. The true share with any hit is near 4.2%.
PLK1 PBD inh = inhibitors of human PLK1 polo-box domain binding. P53350. Plk1 PBD binding of FITC phosphopeptide, fluorescence polarization. Potency, µM, inactives show max response, negative = inhibition, actives largely listed as inhibitors. actives 2.8% (n = 360,000). AID 720504; also: series mostly up to about 57 µM; nearly all actives have a fitted effect of over 65% in size
VDR inh = inhibitors of human vitamin D receptor; P11473; actives 0.93% (n = 400,000); AID 504847; VDR-SRC2-3 peptide fluorescence polarization, 2 h; Potency, µM, inactives show max response, negative = inhibition, actives largely listed as inhibitors
Target sequence (P11473 whole entry, looked up): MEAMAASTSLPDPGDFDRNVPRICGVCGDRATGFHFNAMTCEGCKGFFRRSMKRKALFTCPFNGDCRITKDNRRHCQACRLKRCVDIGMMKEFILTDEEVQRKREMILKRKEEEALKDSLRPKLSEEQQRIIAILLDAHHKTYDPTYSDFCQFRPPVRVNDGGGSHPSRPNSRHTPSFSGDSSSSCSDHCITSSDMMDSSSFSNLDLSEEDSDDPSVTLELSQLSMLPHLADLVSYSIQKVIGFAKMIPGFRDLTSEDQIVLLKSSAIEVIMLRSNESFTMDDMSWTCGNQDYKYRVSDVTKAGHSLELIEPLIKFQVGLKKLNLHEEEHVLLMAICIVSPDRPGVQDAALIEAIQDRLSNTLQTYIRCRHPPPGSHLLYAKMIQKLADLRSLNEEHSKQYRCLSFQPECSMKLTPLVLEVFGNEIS
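Inhibition of the VDR/SRC2-3 peptide interaction is quantified by fluorescence polarization. Compounds (23 nl, pintool) incubate with the reagents for 2 hours at ambient room temperature.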
12-LOX inh = blocks human arachidonate 12S-lipoxygenase; AID 1671190; Potency, µM (highest dose often 108 µM), for inactives: top-dose activity change, negative = inhibition, hits mostly inhibitors; P18054; actives 1.1% (n = 580,000); purified 12hLO, xylenol orange hydroperoxide absorbance
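Hydroperoxide product was detected by ferrous iron/xylenol orange as the 573 to 405 nm absorbance ratio. Arachidonic acid at 40 uM (final) was turned over for 30 min at room temperature by 150 nM human 12hLO, pH 7.0 Hepes buffer, after 15 min compound preincubation.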
Sfp PPTase inh = inhibitors of Bacillus subtilis Sfp phosphopantetheinyl transferase; Potency, µM, without a hit: largest response in the series, negative = inhibition, usual class: inhibitors; actives 3.5% (n = 310,000); Biochemical Sfp PPTase activity, qHTS; AID 1490; Q9F4F7;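 also: the enzyme is Sfp with the accession as filed and its product quenches rhodamine fluorescence; 0% = enzyme reaction without inhibitor and -100% = no enzyme wells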
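Sfp 15 nM + cpd, 15 min RT; start w/ rhodamine-CoA 5 uM, BHQ-2-YbbR 12.5 uM (final); 50 mM Hepes pH 7.6, 10 mM MgCl2, 0.01% NP-40, 0.01% BSA; read 525/598 nm at 0 and 30 min.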
Numbers without * were called inactive; ? = inconclusive; . = no result shown; ! = a repeat was not active; [ ] = dose if it differs, or a comment. Calls follow the shape of the dose curve; as a rule, active = well fitted curve in the direction sought with a large enough effect; inconclusive = small, poorly fitted or top-dose-only effect, or another doubt; inactive = no such curve, though single readings can be large; an effect the other way counts as inactive or inconclusive. Unless noted, % is scaled to controls: 0 for no effect and ±100 for the full control effect; potency is read from the fitted curve at half-maximal effect.

SMILES	PLK1 PBD inh	VDR inh	12-LOX inh	Sfp PPTase inh
FC(F)(F)CN1C2CCC1CN(c1cc(Cl)ncn1)C2	.	.	3.3%[6.33 µM]	.
Cc1ccc(-n2c(/C=C/c3ccco3)nc3ccccc3c2=O)cc1	.	.	15.8µM*	.
CNc1cc(Cl)c2nonc2c1[N+](=O)[O-]	8.44µM*	35.5µM*	?	-26.1%
CC(C)CN(CC(C)C)c1ccc(C=C2C(=O)NC(=S)NC2=O)cc1[N+](=O)[O-]	2.67µM*	35.5µM*	?	20µM*
C[C@]12CC[C@H]3[C@@H](CCC4=CC(=O)CC[C@@H]43)[C@@H]1CC[C@@H]2O	-15.2%	-17.3%	-7.6%	-0.9%
CC[C@@H](CO)NC(=O)[C@@H]1C=C2c3cccc4c3c(cn4C)C[C@H]2N(C)C1	-12.2%	28.2µM*!	?	-8.5%
CC[C@H]1CN2CC[C@H]1C[C@@H]2CNC(=O)Nc1cccc(SC)c1	.	.	19.2%[176 µM]	.
c1cncc(C2CCCCN2Cc2ccc3c(c2)OCO3)c1 (configuration not stated)	-8.8%	-1.9%	-34.2%	-0.7%
CC(C)N1CCN(Cc2cccc([N+](=O)[O-])c2)CC1	-7.5%	2.3%	?	79.4µM*
CCCCn1c(=O)c(C(=O)NCc2ccco2)c(O)c2ccccc21	-6.9%	6.2%	-10.7%	2.9%
O=C1NC(=O)N(Cc2ccccc2)C(=O)/C1=C/c1cnc(-c2ccccc2)nc1	6.7µM*	25.1µM*	?	56.2µM*
CSc1ccc(CN2CCN(Cc3ccccc3Cl)CC2)cc1	-9.2%	-10.0%	-23.7%	22.4µM*
C=CCOC(=O)C1C(C(=O)O)C2(Cl)C(Cl)=C(Cl)C1(Cl)C2(Cl)Cl (configuration not stated)	-8.0%	-21.1%	12.0%	.
Nn1c(COc2ccc(Cl)cc2)n[nH]c1=S	?	-0.8%	?	35.5µM*
CCCCCCn1c(=O)c(C(=O)Nc2cccc(C)n2)c(O)c2ccccc21	-5.5%	-4.1%	.	6.4%
CC(=O)C1CC[C@H]2C3CC[C@@H]4CC(O)CC[C@@]4(C)C3CC[C@]12C (some centres not stated)	.	-17.3%	.	-3.9%
COc1ccc(OCc2nnc(SCC(=O)NCC3CCCO3)n2N)cc1 (configuration not stated)	16.8µM*	?	?	.
Nc1c(C(=O)NCC2CCCO2)c2nc3ccccc3nc2n1Cc1ccco1 (configuration not stated)	-14.0%	7.7%	29.1%	3.98µM*
Cc1ccc(NC(=O)N(Cc2ccc3c(c2)OCO3)C2CCN(Cc3ccccc3)CC2)cc1Cl	.	9.6%	44.7µM*	.
O=C(NCCN1CCC2(CC1)C(=O)NCN2c1ccccc1)c1ccc(F)cc1	.	.	-27.7%	.
NC(Cc1cccc(F)c1)c1cccc(F)c1 (configuration not stated)	.	.	-1.9%	.
CCOP(=O)(/C(C#N)=C(\C)O)c1ccccc1 (configuration not stated)	21.2µM*	-14.4%	1.9%	20.3%
CN1CCN(C(=O)Cc2ccc(Cl)cc2Cl)CC1	.	.	3.8%	.
C=C1C(=O)OC2CC(C)C3C=CC(=O)C3(C)C(O)C12 (configuration not stated)	-13.4%	?	.	.
Cc1c(C=C2C(=O)N(C)C(=S)N(C)C2=O)c2ccccc2n1CC(=O)NCC1CCCO1 (configuration not stated)	2.67µM*	?	-20.7%	50.1µM*
SMILES	PLK1 PBD inh	VDR inh	12-LOX inh	Sfp PPTase inh
COC(=O)C1=C(c2cccc(OC)c2OC)C[C@@H]2CC[C@H]1N2C(=O)NC1CCCCC1	10.4%	5.4%	?	.
CC(=Nc1c(C)n(C)n(-c2ccccc2)c1=O)c1c(O)n(Cc2ccccc2)c(=O)[nH]c1=O	-3.7%	-8.6%	0.0%	6.0%
Cn1c(O)c(C=Nc2ccccc2-c2ccccc2)c(=O)n(C)c1=O	-4.9%	5.0%	497.3%	10.3%
Cc1cccc(C)c1OCc1n[nH]c(=S)n1N	?	0.8%	?	50.1µM*
COCCCNC(=O)c1c(N)n(Cc2ccco2)c2nc3ccccc3nc12	-11.8%	-11.5%	?	12.6µM*
CN(C)CCNC(=O)c1cccn(Cc2cccc(C(F)(F)F)c2)c1=O	18.9µM*	?	?	22.3%
c1ccc(CCNCc2cccs2)cc1	4.2%	2.4%	?	20.4%
CN1C(=O)C(=Cc2cn(CC(=O)N3CCCCC3)c3ccccc23)C(=O)N(C)C1=O	13.4µM*	-10.9%	.	2.4%
c1cncc(C2=NOC3(CCCN(Cc4ccsc4)C3)C2)c1 (configuration not stated)	.	.	10.2%[6.33 µM]	.
O=[S+]1([O-])NC2(CCN(Cc3ccsc3)C2)COc2ccncc21 (configuration not stated)	.	.	7.9%[6.33 µM]	.
CCC1CN(C)CCC1(OC(C)=O)c1ccccc1 (configuration not stated)	-6.7%	-11.6%	0.0%	41.4%
CC1Oc2cc3c(-c4c(O)cc(O)c5c(O)c6c(cc45)OC(C)C(C)C6=O)c(O)cc(O)c3c(O)c2C(=O)C1C (configuration not stated)	26.7µM*	79.4µM*	.	15.1%

Compound activity (PubChem BioAssay)
